The text below walks through data of article PMC4336329 (PLoS ONE, 2015).

The whole screen tested about 310,000 compounds, of which about 14,000 (4.5%) showed an effect of 50% or more. The effect is printed as a negative number. The entries come from a sample that favours strong results as a whole.
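Further: peak tail current of the secondary pulse compared with the same well before compound.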

The target of this test is human ether-à-go-go-related gene (hERG) potassium channel (human, UniProt Q12809). As to the kind of experiment: primary screen, population patch clamp on CHO cells stably expressing hERG; higher = less effect of the substance.
Chain of human ether-à-go-go-related gene (hERG) potassium channel (Q12809 whole entry, looked up): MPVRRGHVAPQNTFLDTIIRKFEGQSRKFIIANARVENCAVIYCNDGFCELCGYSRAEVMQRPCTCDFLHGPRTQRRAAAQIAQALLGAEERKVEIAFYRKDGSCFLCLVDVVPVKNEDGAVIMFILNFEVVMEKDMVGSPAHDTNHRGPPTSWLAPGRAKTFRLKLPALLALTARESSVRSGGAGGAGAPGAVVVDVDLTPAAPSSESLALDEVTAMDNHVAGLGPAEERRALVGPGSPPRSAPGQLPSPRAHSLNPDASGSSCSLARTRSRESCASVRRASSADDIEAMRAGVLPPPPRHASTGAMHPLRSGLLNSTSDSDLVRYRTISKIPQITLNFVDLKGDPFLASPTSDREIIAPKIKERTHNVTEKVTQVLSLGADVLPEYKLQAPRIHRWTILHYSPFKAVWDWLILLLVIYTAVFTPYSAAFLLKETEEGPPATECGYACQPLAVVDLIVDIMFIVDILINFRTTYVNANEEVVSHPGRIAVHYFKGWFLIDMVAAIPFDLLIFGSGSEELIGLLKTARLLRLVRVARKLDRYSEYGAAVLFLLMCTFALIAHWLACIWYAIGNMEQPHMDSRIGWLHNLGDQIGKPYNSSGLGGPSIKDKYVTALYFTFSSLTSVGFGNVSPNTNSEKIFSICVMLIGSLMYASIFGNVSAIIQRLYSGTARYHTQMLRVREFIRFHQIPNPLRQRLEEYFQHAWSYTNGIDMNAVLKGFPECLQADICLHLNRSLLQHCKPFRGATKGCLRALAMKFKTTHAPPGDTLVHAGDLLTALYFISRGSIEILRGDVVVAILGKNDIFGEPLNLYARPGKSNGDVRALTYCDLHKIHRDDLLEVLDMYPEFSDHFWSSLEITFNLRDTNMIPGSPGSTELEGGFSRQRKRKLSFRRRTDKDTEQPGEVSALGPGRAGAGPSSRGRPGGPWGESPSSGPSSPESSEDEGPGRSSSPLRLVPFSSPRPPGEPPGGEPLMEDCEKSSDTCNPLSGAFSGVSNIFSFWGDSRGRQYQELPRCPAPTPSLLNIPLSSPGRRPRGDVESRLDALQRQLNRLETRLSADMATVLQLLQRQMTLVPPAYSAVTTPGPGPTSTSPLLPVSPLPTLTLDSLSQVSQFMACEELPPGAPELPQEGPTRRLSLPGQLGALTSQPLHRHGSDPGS
For `CCN(CC)C(=O)N1CCN(C(=O)N2CCOCC2)CC1`, the “hERG current change (%, negative = inhibition) at 10uM” value was 29.8%.
The same measure for `Cc1ccc(S(=O)(=O)N(C)C)cc1NC(=O)COC(=O)/C=C/c1ccc2c(c1)OCO2`: -9.63%.
As for `O=C(OCC(=O)N1CCN(C(=O)c2ccco2)CC1)c1ccccc1C(=O)c1ccccc1`, the “hERG current change (%, negative = inhibition) at 10uM” value was -34%.
With `CC(=O)c1cccc(Nc2c3c(nc4ccccc24)CCC3)c1.Cl`, the “hERG current change (%, negative = inhibition) at 10uM” value is recorded as -68.8%.
`CCCc1cc(=O)oc2cc(OCC(=O)NCCCn3ccnc3)c(Cl)cc12`: the “hERG current change (%, negative = inhibition) at 10uM” value is reported as -72.3%.
Take `CCOC(=O)C1CCN(Cc2cc(C(C)(C)C)c(O)c(C(C)(C)C)c2)CC1`: the “hERG current change (%, negative = inhibition) at 10uM” value is listed as -63.1%.
Consider `O=C(NCc1ccccc1)C1CCCN(S(=O)(=O)c2cccc3nonc23)C1` (stereo not shown), for which the “hERG current change (%, negative = inhibition) at 10uM” value was 9.65%.
`COc1ccc2c(c1OC)C(=O)OC2C1c2c(cc3c(c2OC)OCO3)CCN1C` (stereo not shown): the “hERG current change (%, negative = inhibition) at 10uM” value is -1.42%.
As for `Cc1ccc(OCCNC(=O)CCC(=O)N2CCOCC2)cc1`, the “hERG current change (%, negative = inhibition) at 10uM” value is 15.9%.
To `CSCCC(NC(=O)c1ccc(Cl)cc1Cl)C(=O)OC1CCCCC1=O` (stereo not shown) belongs -26.7%.
With `CCc1cccc2c(C(=O)COC(=O)c3nn(C)c(=O)c4ccccc34)c[nH]c12`, the “hERG current change (%, negative = inhibition) at 10uM” value is listed as -65.6%.
The same measure for `C[N+]1(C)C2CCC1CC(OC(=O)c1ccco1)C2.[Br-]` (stereo not shown): 7.81%; for `Cc1ccc(N2CCN(CC(O)COc3ccccc3)CC2)cc1` (stereo not shown): -50.9%.
As to `CCCCCC(=O)N/N=C(\C)c1ccc(Cl)cc1`, the “hERG current change (%, negative = inhibition) at 10uM” value came to 9.87%.
Regarding `CCCCCC(=O)Nc1ccc(-c2cn3cccnc3n2)cc1`, the “hERG current change (%, negative = inhibition) at 10uM” value is 16.4%.
As to `C/C(=N/NC(=O)CNC(=O)Cc1ccc(Cl)cc1)c1ccco1`, the “hERG current change (%, negative = inhibition) at 10uM” value was 4.04%.
As for `O=C(CSc1nnc(COc2ccc(Cl)cc2)o1)NC1CC2CCC1C2` (stereo not shown), the “hERG current change (%, negative = inhibition) at 10uM” value amounted to 11.5%.
Regarding `CC1(C)CC(=O)c2cnc(NC(=O)C3CCCC3)nc2C1`, the “hERG current change (%, negative = inhibition) at 10uM” value stood at -12.6%.
On to `COCCCNc1cc(C)nc2ccccc12.Cl`, for which the “hERG current change (%, negative = inhibition) at 10uM” value was -40.3%.
Regarding `Cc1ccc(-n2c(C)cc(C(=O)COC(=O)C3=NNC(=O)CC3)c2C)cc1`, the “hERG current change (%, negative = inhibition) at 10uM” value is listed as -42.3%.
For the molecule `COc1ccccc1CN1CCN(C(=O)COc2ccccc2)CC1`, the “hERG current change (%, negative = inhibition) at 10uM” value was found to be -8.47%.
As to `c1ccc(-c2nc3ccccc3s2)nc1`, the “hERG current change (%, negative = inhibition) at 10uM” value turned out to be 4.67%.
Consider `OCCCn1c(CCNc2nc(-c3ccc(Cl)cc3)cs2)nc2cc(C(F)(F)F)ccc21`, for which the “hERG current change (%, negative = inhibition) at 10uM” value was -0.705%.
With `CCN(CC)C(=O)CSc1nnc(SCc2ccc(Cl)cc2)s1`, the “hERG current change (%, negative = inhibition) at 10uM” value is listed as -3.44%.
The same measure for `O=C(CSc1ccc2ccccc2c1)NC1CCCc2ccccc21` (stereo not shown): 8.2%.
As to `Cc1ccc(SC[C@H](C)CN2CC[C@H](NC(=O)OCc3ccccc3)CCC2=O)cc1`, the “hERG current change (%, negative = inhibition) at 10uM” value is -41.6%.
Take `Cc1ccc2c(c1)nnn2C1CCN(CC(=O)NCCc2ccccc2)CC1`: the “hERG current change (%, negative = inhibition) at 10uM” value is listed as -50.4%.
For `CC[C@H]1CN(C)CCc2c([nH]c3ccccc23)C(=O)C[C@@H]1/C(=C\OC)C(=O)OC`, the “hERG current change (%, negative = inhibition) at 10uM” value is listed as -69.5%.
In the case of `C/C(=N\Nc1ccccc1C(=O)O)c1ccncc1`, the “hERG current change (%, negative = inhibition) at 10uM” value is reported as 0.449%.
As to `COc1cc2c(cc1OC)CN(C(=O)CCNS(=O)(=O)c1ccc(Br)cc1)CC2`, the “hERG current change (%, negative = inhibition) at 10uM” value was -36.8%.
`COc1ccc(CN2CCN(C3CCOCC3)CC2CCO)c(C)c1C` (stereo not shown): the “hERG current change (%, negative = inhibition) at 10uM” value was determined as -12.4%.
For the molecule `COc1ccc(OCC(=O)Nc2ccc(N3CCN(C(=O)c4ccccc4)CC3)c(Cl)c2)cc1`, the “hERG current change (%, negative = inhibition) at 10uM” value is listed as -19.4%.
`CC1CN(c2nc3ccccn3c(=O)c2/C=C(\C#N)C(N)=O)CC(C)O1` (stereo not shown): the “hERG current change (%, negative = inhibition) at 10uM” value is recorded as 21.1%.
Turning to `CN(C)CCNC(=O)CNC(=S)N(CCCN1CCOCC1)Cc1cccs1`, the “hERG current change (%, negative = inhibition) at 10uM” value is reported as 12.1%.
For the molecule `OCc1cn(-c2ccccc2)nc1-c1ccc2c(c1)OCCO2`, the “hERG current change (%, negative = inhibition) at 10uM” value is 5.83%.
As for `COC(=O)C(C)n1cnc2c(nnn2-c2cccc(Cl)c2)c1=O` (stereo not shown), the “hERG current change (%, negative = inhibition) at 10uM” value is recorded as -13.4%.
The same measure for `OC(COc1cccc(OCC(O)CN2CCCC2)c1)CN1CCCC1` (stereo not shown): -2.86%; for `CN(C)CCCNC(=O)c1ccc(Cl)c(S(=O)(=O)N(C)c2ccccc2)c1.Cl`: -35%; for `CCOC(=O)c1cnc(Nc2nc3ccccc3o2)nc1CSc1nnc(C)s1`: -5.06%.
The same measure for `CCCc1cc(=O)oc2c(C)c(OCC(=O)N3C[C@H]4C[C@@H](C3)c3cccc(=O)n3C4)ccc12`: -23.9%; for `COc1ccccc1C(=O)Nc1ccc2nc3n(c(=O)c2c1)CCCC3`: -36.3%; for `CN(C(=O)CSc1nnc(-c2ccc(Cl)cc2)n1CC1CCCO1)C1CCS(=O)(=O)C1` (stereo not shown): -0.671%.
The same measure for `CCOc1[nH]n(-c2ccccc2)c(=O)c1C=Nc1ccccc1`: -2.58%; for `CC1CC(C)CN(S(=O)(=O)c2ccc3c(c2)oc(=O)n3CC(=O)NCc2cccnc2)C1` (stereo not shown): -17.2%.
Consider `O=C(/C=C/c1ccc([N+](=O)[O-])s1)N1CCN(c2ccccc2)CC1`, for which the “hERG current change (%, negative = inhibition) at 10uM” value was -37%.
To `CCN1CCN(c2cc3c(nn2)Oc2ccccc2N3C)CC1` belongs -41.1%; to `CC(C)C(=O)Nc1c(-c2ccc(Cl)cc2)c(=O)c2ccccc2n1C`, 20.9%.
For the molecule `O=C(Nc1c2c(nn1-c1cccc(Cl)c1)CS(=O)(=O)C2)c1ccco1`, the “hERG current change (%, negative = inhibition) at 10uM” value came to -37.9%.
Turning to `c1ccc(N2CCN(Cc3ccc4c(c3)OCO4)CC2)nc1`, the “hERG current change (%, negative = inhibition) at 10uM” value is reported as -8.79%.
As for `Cc1cc(N2CCOCC2)nc2ccc(NC(=S)NC(C)C)cc12`, the “hERG current change (%, negative = inhibition) at 10uM” value is -12.4%.
As for `CCN(CC(=O)NCc1ccc(Cl)cc1)C(=O)CCOc1ccc(C)cc1`, the “hERG current change (%, negative = inhibition) at 10uM” value is given as -82.6%.
As for `O=C(C1CC1)N1CCc2cc(Br)cc(S(=O)(=O)N3CCN(c4ccccn4)CC3)c21`, the “hERG current change (%, negative = inhibition) at 10uM” value is -17.5%.
For the molecule `Cc1nn(C)c(N)c1-c1ccccc1`, the “hERG current change (%, negative = inhibition) at 10uM” value was 25.4%.
For the molecule `Cc1cc(C)cc(NC(=O)N2CCC(C(=O)c3ccc(F)cc3)CC2)c1`, the “hERG current change (%, negative = inhibition) at 10uM” value is reported as -77.7%.
In the case of `CS(=O)(=O)c1ccc(Cl)c(NC(=O)CSc2nc3ccccc3c(=O)n2CCCN2CCOCC2)c1`, the “hERG current change (%, negative = inhibition) at 10uM” value was -47.7%.
